The subject of experiment [1] is NIH3T3. Description: Cytotoxic Profiling of Annotated Libraries Using Quantitative High-Throughput Screening (AID 1296008). The conditions noted are these: Five cell lines viability, CellTiter-Glo ATP luminescence, 48-72 h; max response: stronger effect = lower value. In a few lines: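 Compounds were pin-transferred onto cells and incubated 48 or 72 hr at 37 degree Celsius, 95% humidity. CellTiter-Glo was added, plates sat 10 min at room temperature, then ATP-coupled luminescence was imaged as the viability read-out.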
In general terms: ATP-based viability assays read luminescence as a measure of living cells.

Experiment [2] deals with HEK293T. Description: qHTS assay to identify novel small-molecules to repurpose for Merkel cell carcinoma treatment (AID 1296009). To be noted: MCC and control cell lines, CellTiter-Glo viability, 72 h; at 44.8 µM (top of the series). In a few lines: (§1)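 qHTS format: cells treated with library compounds in DMSO across 8 (NPC) or 11 (MIPE) concentrations. Readout after 72 hr at 37 degree celsius was CellTiter-Glo luminescence.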

Experiment [3] deals with MCC-13. The experiment is described as above. To be noted: MCC and control cell lines, CellTiter-Glo viability, 72 h; series mostly up to 46 µM. In a few lines: as §1
The subject of experiment [4] is MCC-26. The experiment is described as above. The conditions noted are these: MCC and control cell lines, CellTiter-Glo viability, 72 h; series mostly up to 46 µM. The procedure, abridged: as §1
Experiment [5] concerns MKL-1. Described as above. The conditions noted are these: MCC and control cell lines, CellTiter-Glo viability, 72 h; series mostly up to 46 µM. The procedure, abridged:
as §1

The subject of experiment [6] is MKL-2. Described as above. To be noted: MCC and control cell lines, CellTiter-Glo viability, 72 h; series mostly up to 46 µM. The procedure, abridged: as §1
For experiment [7], the system named is NIH3T3. The description is as above. The conditions noted are these: MCC and control cell lines, CellTiter-Glo viability, 72 h; at 44.8 µM (top of the series) unless noted. The procedure, abridged: as §1
The subject of experiment [8] is UISO. Described as above. The conditions noted are these: MCC and control cell lines, CellTiter-Glo viability, 72 h; series mostly up to 46 µM. In a few lines: as §1
The subject of experiment [9] is WaGa. The experiment is described as above. The conditions noted are these: MCC and control cell lines, CellTiter-Glo viability, 72 h; series mostly up to 46 µM. In a few lines:
as §1

Experiment [10] concerns HACAT. The description is as above. The conditions noted are these: MCC and control cell lines, CellTiter-Glo viability, 72 h; at 44.8 µM (top of the series) unless noted. In a few lines:
as §1

Experimental findings from PubChem BioAssay (NCATS) are described below.

Several values for one entry are separate records, joined by “and”; a condition that tells them apart may be missing. Identical values can stand only once. Records with an inconclusive call do not appear. Unmarked numbers belong to inactive results. Activity calls are given as the source filed them. Calls come from the whole dose curve; as a rule, active = well fitted inhibition curve with a large enough effect; inconclusive = small, poorly fitted or top-dose-only effect; inactive = flat fitted curve, though single readings scatter.
% is set by controls: 0 for no effect and ±100 for the full control effect; potency is the fitted concentration of half-maximal effect.
Note: nearly all actives have a fitted effect of over 60% in size.

For the molecule `O=c1cc(-c2cccc3c2Sc2ccccc2S3)oc(N2CCOCC2)c1`, the outcome in [1], in experiment [2] and in [7] was inactive. The Potency entry in experiment [3], in experiment [4], in experiment [5], in [6], in [8] and in [9] was “inactive” in each case.

Turning to `CC(C)=CC[C@@H](O)C1=CC(=O)c2c(O)ccc(O)c2C1=O`, the max response in experiment [1] is 4.11%. For the same molecule, the call in [10] was inactive. For the same molecule, the Potency result in [3] and in experiment [8] was “inactive” throughout. Further, the figures for the Potency in experiment [6] and in experiment [9] were 20.9 µM (active) and 23.5 µM (active), respectively.

On to `Nc1ncnc2c1nc(Cl)n2[C@@H]1O[C@H](CO)[C@@H](O)[C@@H]1O`, for which, in experiment [1], the Potency is 26.4 µM (active). For the same molecule, the Potency entry in [3] is “inactive”.

Turning to `CC=CCC=CCCC(=O)[C@H]1O[C@@H]1C(N)=O`, the max response in experiment [1] was 1.26%. Also, the call in experiment [10] was inactive. The Potency result in experiment [3], in experiment [4], in experiment [8] and in experiment [9] was “inactive” in each case.

Take `OC[C@H]1O[C@@H](n2cnc3c2NC=NC[C@@H]3O)C[C@H]1O`: the result in [1], in experiment [2] and in experiment [7] was inactive. Further, the Potency result in experiment [3], in experiment [4], in [5], in experiment [6], in [8] and in [9] was “inactive” throughout.

Consider `CO[C@H]1C[C@@H]2CC[C@@H](C)[C@@](O)(O2)C(=O)C(=O)N2CCCC[C@@H]2C(=O)O[C@H]([C@H](C)C[C@@H]2CC[C@H](OP(C)(C)=O)[C@H](OC)C2)CC(=O)[C@H](C)C=C(C)[C@@H](O)[C@@H](OC)C(=O)[C@H](C)C[C@H](C)C=CC=CC=C1C`, for which, in experiment [1], the max response is 4.15%. The outcome in experiment [10] was inactive. Besides, the Potency result in experiment [3], in experiment [6] and in experiment [8] was “inactive” in each case. In addition, the Potency in experiment [9] is 23.5 µM (active).

`O=C(Nc1ccccc1-c1cn2c(CN3CCNCC3)csc2n1)c1cnc2ccccc2n1`: the Potency in [1] was 29.6 µM (active); in experiment [4], 33.2 µM (active). Further, the molecule was called inactive in [10]. Also, the Potency result in experiment [9] is “inactive”.

On to `Cc1ccc([C@@H]2O[C@H](CO)[C@@H](O)[C@H](O)[C@@H]2O)cc1Cc1ccc(-c2ccc(F)cc2)s1`, for which the result in experiment [1], in [10] and in experiment [7] was inactive. The Potency result in [3], in [5], in [6], in experiment [8] and in experiment [9] was “inactive” each time.

With `CCN(CC)CCOc1ccc(C(=C(Cl)c2ccccc2)c2ccccc2)cc1`, the max response in [1] is 2.62%. Further, the molecule was called inactive in experiment [2]. The Potency result in [3], in [4], in experiment [5], in [6], in [8] and in experiment [9] was “inactive” each time.

On to `COc1ccc2cc(-c3nc(-c4ccc(S(C)=O)cc4)[nH]c3-c3ccncc3)ccc2c1` (stereo not drawn), for which the max response in [1] was 3.08%. Moreover, the molecule was called inactive in experiment [10]. The Potency entry in experiment [3], in [4], in [5], in experiment [8] and in experiment [9] was “inactive” in each case.

As to `O=C(O)c1c(Cl)c(Cl)c(Cl)c(Cl)c1-c1c2cc(I)c(=O)c(I)c-2oc2c(I)c(O)c(I)cc12`, the max response in experiment [1] is -19.3%. In experiment [10], the outcome was inactive. Moreover, the Potency result in [8] was “inactive”.

On to `N#CC1(c2ccc(NC(=O)c3cccnc3NCc3ccncc3)cc2)CCCC1`, for which, in experiment [1], the max response is -15.9%. Further, the molecule was called inactive in [10]. In addition, the Potency result in experiment [3], in [5], in experiment [6], in experiment [8] and in [9] was “inactive” each time.

With `CC[C@@H]1C=C(C)C[C@H](C)C[C@H](OC)[C@H]2O[C@@](O)(C(=O)C(=O)N3CCCC[C@@H]3C(=O)O[C@H](C(C)=C[C@@H]3CC[C@H](Cl)[C@H](OC)C3)[C@H](C)[C@@H](O)CC1=O)[C@H](C)C[C@H]2OC`, in [1], the max response is -7.01%. Further, the Potency result in [3] and in [4] was “inactive” in each case.

With `CCC(CC)[C@H](NC(C)=O)[C@@H]1[C@H](O)[C@@H](C(=O)O)C[C@@H]1N=C(N)N`, the molecule was classed as inactive in experiment [1], in experiment [10] and in experiment [7]. In addition, the Potency result in experiment [3], in [5], in [6], in experiment [8] and in [9] was “inactive” in each case.

Consider `c1ccc2c(-c3cnn4cc(-c5ccc(N6CCNCC6)cc5)cnc34)ccnc2c1`, for which, in [1], the max response was -102%. For the same molecule, the results for the Potency in [3], in [4] and in experiment [5] were 10.5 µM (active), 8.33 µM (active) and 2.96 µM (active), respectively.

`Cc1ccccc1C(C(=O)NC1CCCCC1)N(C(=O)Cn1ccnc1C)c1cccc(F)c1` (stereo not drawn): the max response in experiment [1] was -2.46% and -16.9%. For the same molecule, the call in [10] was inactive. The Potency result in experiment [3], in [5], in experiment [6], in [8] and in [9] was “inactive” in each case.

In the case of `C[C@H](NC(=O)C(=O)Nc1ccccc1C(C)(C)C)C(=O)N[C@@H](CC(=O)O)C(=O)COc1c(F)c(F)cc(F)c1F`, the outcome in experiment [1], in [10] and in experiment [7] was inactive. Also, in experiment [4], the Potency entry was “inactive”. For the same molecule, the values for the Potency in experiment [5] and in [6] were 20.9 µM (active) and 16.6 µM (active), respectively.

As to `CC(=O)N[C@@H](CS)C(=O)O`, the molecule was classed as inactive in experiment [1], in experiment [2] and in experiment [7]. Further, the Potency result in [3], in experiment [4], in experiment [5], in experiment [6], in experiment [8] and in [9] was “inactive” throughout.

For the molecule `NS(=O)(=O)c1ccc(NC2=CC(=O)c3ccccc3C2=O)cc1`, in experiment [1], the max response is -17.3%. Further, in experiment [10], the result was inactive. For the same molecule, the Potency entry in [4] was “inactive”. Besides, in [8], the Potency was 2.64 µM (active).

As to `Clc1ccc(Cn2c(CN3CCCC3)nc3ccccc32)cc1`, the max response in experiment [1] was 3.2% and 1.49%. In experiment [10], the outcome was “inactive [at 17.4 µM]”. In addition, the Potency result in experiment [3], in experiment [4], in experiment [5] and in [9] was “inactive” in each case.

As to `Nc1ncnc2ccccc12`, in [1], the max response is -0.365%. In addition, in [2], the outcome was inactive. Moreover, the Potency entry in experiment [3], in experiment [5], in [6], in [8] and in [9] was “inactive” each time.

As to `C[N+](C)(C)CCCCCC[N+](C)(C)C`, the call in [1], in experiment [2] and in experiment [7] was inactive. The Potency result in experiment [3], in [4], in [5], in [6], in [8] and in [9] was “inactive” in each case.
